Assay outcomes: PubChem, several laboratories
A selection: hits, their analogues and other compounds. The true share with any hit is near 1%.
ZTA counter: ZTA (EBV) inhibition in EBNA-1 counter-screen; inhibition, % at 11 µM; AID 2234; P03206; ZTA-DNA binding, fluorescence polarization; 320,000 compounds, 0.15% hits; in the data active = inhibition above about 33%
Target sequence (P03206 whole entry, looked up): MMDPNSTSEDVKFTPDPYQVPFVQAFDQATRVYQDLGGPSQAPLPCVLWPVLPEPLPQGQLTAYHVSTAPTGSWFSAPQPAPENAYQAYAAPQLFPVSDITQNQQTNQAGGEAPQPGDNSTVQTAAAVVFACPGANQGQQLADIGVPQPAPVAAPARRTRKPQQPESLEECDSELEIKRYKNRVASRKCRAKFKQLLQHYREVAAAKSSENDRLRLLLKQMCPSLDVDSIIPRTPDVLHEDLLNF
MEX-5 binding: C. elegans MEX-5 TCR-2 RNA binding activity; Q9XUB2; MEX-5/FITC-TCR2 RNA binding, fluorescence polarization; stronger effect = lower value; activity score (negative = inhibition of binding), % at 10 µM; 300,000 compounds, 0.38% hits;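 active = inhibition past about -25% in most replicates, and total fluorescence under double the plate's negative control median, limit read from the data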
EBV gp42 block: EBV gp42 inhibition; Q1HVG2; Fluorescence polarization binding assay, mP read-out; inhibition, % (tested at 21.74 µM); 220,000 compounds, 0.42% hits; in the data active = inhibition above about 50%
Target sequence (Q1HVG2 whole entry, looked up): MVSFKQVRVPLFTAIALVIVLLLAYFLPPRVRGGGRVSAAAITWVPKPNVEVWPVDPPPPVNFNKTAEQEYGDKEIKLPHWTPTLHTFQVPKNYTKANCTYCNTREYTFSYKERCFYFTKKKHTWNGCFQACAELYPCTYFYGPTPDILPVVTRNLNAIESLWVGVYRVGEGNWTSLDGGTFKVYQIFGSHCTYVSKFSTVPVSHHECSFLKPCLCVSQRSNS
EBNA-1 inh: blocks EBNA-1 binding to DNA; EBNA-1 DNA binding, fluorescence polarization; 300,000 compounds, 0.34% hits; inhibition, % at 14.8 µM; in the data active = inhibition above about 28%
EBNA-1 confirm: EBNA-1 (EBV) inhibition, confirmation. shares compounds with EBNA-1 inh. 830 compounds, 35% hits. inhibition, % at 14.8 µM. Recombinant EBNA-1 DBD, Cy5-DNA fluorescence polarization;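 active = mean inhibition across replicates above a set limit taken from the earlier primary screen, cut at about 28% in these data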
ZTA counter trip: blocks Epstein-Barr virus ZTA in triplicate, EBNA-1 counter-screen; 830 tested, under 10 active; inhibition, % at 11.1 µM; shares compounds with EBNA-1 inh; Zta-ZRE DNA binding, Cy5 fluorescence polarization;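 active = mean inhibition over triplicates above a set limit taken from the primary EBNA-1 screen, cut at about 37% in these data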;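 also: purified full length Zta protein with Cy5 labeled ZRE DNA probe; inhibitors lower polarization by freeing the labeled DNA probe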
A number is an active result; n = inactive; x = not tested or not shown.

SMILES	ZTA counter	MEX-5 binding	EBV gp42 block	EBNA-1 inh	EBNA-1 confirm	ZTA counter trip
O=C(c1ccc2nc(-c3ccco3)c(-c3ccco3)nc2c1)N1CCN(c2ccccc2)CC1	n	n	n	n	x	x
CC(=O)Nc1sc2c(c1C#N)CCN(Cc1ccccc1)C2	n	n	x	n	x	x
O=C(OCc1ccc([N+](=O)[O-])cc1Cl)c1cnccn1	n	n	x	n	x	x
COC(=O)c1cc(S(=O)(=O)NCc2cccs2)c[nH]1	n	n	x	n	x	x
O=C(Cc1ccc(Cl)cc1)Nc1ccccc1N1CCN(C(=O)c2ccccc2)CC1	n	n	x	n	x	x
Cn1c(O)c(N=NC(=O)c2cc(-c3cccs3)nc3ccccc23)c2ccccc21	n	n	n	109.0	82.2	n
COc1cc(C(=O)NC2CC(C)(C)Cc3c2cnn3-c2ccccc2)cc(OC)c1OC (stereo not given)	n	n	x	32	34	n
CCCCCN(C(=O)CCC(=O)OCCOc1ccccc1Cl)c1c(N)n(CCCC)c(=O)[nH]c1=O	n	n	x	n	x	x
COc1ccc2cc(C(=O)/C=C/c3cc(OC)c(OC)c(OC)c3)ccc2c1	n	n	x	47.9	n	n
CCOC(=O)C(Cc1ccc(NC(=O)/C(=C/c2ccccc2)NC(=O)c2ccccc2)cc1)N1C(=O)c2ccccc2C1=O (stereo not given)	n	n	n	41	n	n
O=C(Cc1ccccc1)NN1CCCCC1	n	n	x	n	x	x
COc1ccc(-n2nc(C(=O)Nc3ccc4c(c3)OCO4)c3ccccc3c2=O)c(OC)c1	n	x	n	29.3	35.4	n
COc1ccc(N2CCN(C(=S)Nc3ccc(F)cc3)CC2)cc1	n	n	x	34.5	n	n
COc1cc2[nH]c(=S)n(Cc3ccccc3)c(=O)c2cc1OC	n	n	n	n	x	x
CC(=NC1CC1)c1c(-c2ccccc2)[nH]n(-c2nc3ccccc3s2)c1=O	n	n	n	n	x	x
Cc1ccc(C(=O)CSc2nnc(CNc3ccc(C)cc3C)o2)cc1	n	n	n	30.7	n	n
COc1ccc(S(=O)(=O)Nc2cc(Sc3ncn[nH]3)c(O)c3ccccc23)cc1	x	x	n	x	x	x
CC(C)c1ccc(/C=c2\sc3nc(-c4ccncc4)nn3c2=O)cc1	n	n	n	n	x	x
Cc1c(NC(=O)COC(=O)c2cc(-c3ccc(-c4ccccc4)cc3)nc3ccccc23)c(=O)n(-c2ccccc2)n1C	n	n	n	31	n	n
Cc1ccccc1NC(=O)CSc1nc2scc(C)c2c(=O)[nH]1	n	n	x	n	x	x
O=C(NNC(=O)c1ccc(NC(=O)c2ccccc2)cc1)c1ccc(F)cc1	n	n	x	66.9	103.2	n
Cc1ccc2c(c1)N(C(=O)CCC(=O)NC1CCN(Cc3ccccc3)CC1)CC(C)O2 (stereo not given)	n	n	x	n	x	x
COc1ccccc1OCCNC(=O)c1ccc2c(c1)CCC2	n	n	x	n	x	x
Cc1ccc(-n2c(=O)c3ccc(C(=O)NCc4ccco4)cc3n(Cc3ccccc3C#N)c2=O)cc1	n	n	n	50	n	n
CC(C)c1ccc(NC(=O)CSc2n[nH]c(=O)n2C2CC2)cc1	n	n	x	n	x	x
SMILES	ZTA counter	MEX-5 binding	EBV gp42 block	EBNA-1 inh	EBNA-1 confirm	ZTA counter trip
COc1ccc(S(=O)(=O)N2CCOC2CNC(=O)C(=O)NCc2ccc(F)cc2)cc1OC (stereo not given)	n	n	x	n	x	x
COc1cc(-c2nc3n(n2)C(c2cccc(OC)c2OC)C2=C(CCCC2=O)N3)cc(OC)c1OC (stereo not given)	n	n	n	85	112	n
COc1ccc2oc(C(=O)Nc3nccs3)c(C)c2c1	n	n	x	29.2	54.8	n
Cc1ccc(S(=O)(=O)N2CCN(C(=O)COC(=O)Cc3cccc(C(F)(F)F)c3)CC2)c(C)c1	n	n	x	n	x	x
Cc1cc(NC(=O)CSc2nnc(NC(=O)C3CC(=O)N(c4ccccc4)C3)s2)no1 (stereo not given)	n	n	n	83.4	n	n
CCc1ccc(NC(=O)CCCNC(=O)Cn2cnc3sc(C)c(C)c3c2=O)cc1	n	n	x	62	31	n
O=C(Cc1ccc(-n2cccc2)cc1)NCc1cccs1	n	n	n	32.5	n	n
Cc1cc(O)c(C(=O)Nc2cccc(Cl)c2)c(=O)n1C	n	n	x	n	x	x
COc1cc(C(=O)NNC(=S)NC(=O)/C=C/c2ccccc2)cc(OC)c1OC	n	n	n	76.9	35.3	n
CC(OC(=O)c1ccc2ncsc2c1)C(=O)NC1CCCCC1C (stereo not given)	n	n	x	n	x	x
Cc1ccc2c(c1)nnn2C1CCN(S(=O)(=O)c2ccc(C(=O)NC3CCCC3)cc2)CC1	n	n	n	34.9	35.6	n
CCOCCCNC(=O)CN1CCN(S(=O)(=O)c2ccc3c(c2)CCC3)CC1	n	x	x	x	x	x
CCOC(=O)N1CCN(S(=O)(=O)c2ccc(F)c(C(=O)Nc3cccc(Cl)c3C)c2)CC1	n	n	n	81.4	n	n
O=C1CCCN1CCCNc1nc2c(S(=O)(=O)c3ccccc3)nnn2c2ccc(Cl)cc12	n	n	x	n	x	x
COc1ccccc1-n1nc(C(=O)Nc2ccc3c(c2)OCO3)c2ccccc2c1=O	n	n	n	n	x	x
O=C(Nc1ccc2c(c1)OCO2)C1CCN(c2ccc(S(=O)(=O)N3CCOCC3)cc2)CC1	n	n	n	29	n	n
Cn1c(N)c(C(=O)COC(=O)CSc2cccc3cccc(Cl)c23)c(=O)n(C)c1=O	n	n	n	32.2	46.1	n
Cc1c(CNCCc2ccc(Cl)cc2)c(C(=O)O)c(C)n1-c1ccccc1	x	n	x	x	x	x
CCOC(=O)c1c(S(=O)(=O)N2CCCCCC2)c(C)n(C)c1C	n	n	x	n	x	x
Cc1ccccc1OCCn1cc(/C=C(\C#N)C(=O)NCc2ccco2)c2ccccc21	n	n	n	33.7	51.4	n
CC1CCCC(NC(=O)c2ccc3c(c2)NC(=O)CS3)C1C (stereo not given)	n	n	x	n	x	x
CC1CCN(CCCNC(=O)Cn2ncc3c([nH]c4ccccc43)c2=O)CC1	n	n	x	n	x	x
COc1cc(NC(=O)CSc2nc3ccccc3c(=O)n2C)ccc1NC(=O)c1ccco1	n	n	n	40	28	n
CC(C)NC(=O)C1CC(=O)N(c2ccc(F)c(Cl)c2)C1 (stereo not given)	n	n	n	32	n	n
